Data on 19 molecules can be found in PubChem BioAssay (NCI).

The panel holds about 79,000 compounds, 15% with a hit somewhere; the sample as a whole holds those more often. Unmarked numbers belong to inactive results. The source made the active and inactive calls. No stated cut-off is given here; in the data, active means growth inhibition above about 70%; inactive means the rest.

A short description of assay [1]: NCI Yeast Anticancer Drug Screen. Data for the rad50 strain (AID 155).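 Further: 0% = growth of vehicle-only cultures of the same strain.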 The conditions noted are these: S. cerevisiae rad50 strain growth inhibition; at 50.0 µM; hits give high values. A digest of the protocol:
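A DNA repair-deficient yeast mutant serves as the test organism; compound-induced growth inhibition is calculated against vehicle-treated cells.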

Assay [2] is described as follows: NCI Yeast Anticancer Drug Screen. Data for the mec2-1 strain (AID 157). The following applies: S. cerevisiae mec2-1 strain, at 50.0 µM, hits give high values. A digest of the protocol:
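Growth inhibition is read against vehicle-treated controls after compound exposure of the mec2-1 yeast strain, which is defective in DNA damage repair or cell cycle control.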

A short description of assay [3]: NCI Yeast Anticancer Drug Screen. Data for the sgs1 mgt1 strain (AID 161).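 Further: 0% = growth of cultures given vehicle only.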 The following applies: S. cerevisiae sgs1 mgt1 strain, at 50.0 µM, hits give high values. The method, boiled down:
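Compounds are added to genetically altered yeast, and growth is compared with cultures given vehicle alone to give percent inhibition.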

Assay [4] can be described thus: NCI Yeast Anticancer Drug Screen. Data for the cln2 rad14 strain (AID 165).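 Further: 0% = growth equal to vehicle treated cultures.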 The conditions noted are these: S. cerevisiae cln2 rad14 strain, at 50.0 µM, hits give high values. A digest of the protocol:
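Growth inhibition, relative to vehicle-treated controls, is the read-out. The test organism is a yeast strain with defined genetic alterations, cln2 rad14.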

Assay [5] is described as follows: NCI Yeast Anticancer Drug Screen. Data for the bub3 strain (AID 167). The following applies: S. cerevisiae bub3 mutant strain, at 50.0 µM, hits give high values. The method, boiled down: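 Inhibition values come from growth of compound-treated mutant yeast normalised to vehicle-treated controls.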
Assay [6] can be described thus: NCI Yeast Anticancer Drug Screen. Data for the mlh1 rad18 strain (AID 175). The following applies: S. cerevisiae mlh1 rad18 strain growth inhibition; at 50.0 µM; hits give high values. The method, boiled down: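 Cells of a genetically altered yeast strain, deficient in DNA damage repair, were treated with compound. Their growth was then compared with that of vehicle-treated cultures to give inhibition.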

On to `Nc1ccnc2n[nH]nc12`, for which the growth inhibition in assay [1] was -3.7%; in assay [2], -2%; in assay [3] it was -19.1%; in assay [4], -9.05%; in assay [5] it was 5.05%; in assay [6] it was -26.8%.

Regarding `CCOC(=O)CCCN1CCC=C(C#N)C1`, the growth inhibition in assay [1] was 13%; in assay [2] it was -2.2%; in assay [3] it was 6.7%; in assay [4] it was -7.7%; in assay [5] it was 13%; in assay [6], 7.85%.

In the case of `COc1cccc2c1C1(O)C2CCCC12OCCCO2` (centres undefined), the growth inhibition in assay [1] is -26.3%; in assay [2] it was -10.3%; in assay [3], -50%; in assay [4] it was 6.5%; in assay [5], -29.4%; in assay [6], -31.2%.

Turning to `O=c1c2ccccc2sc2nc(CCl)nn12`, the growth inhibition in assay [1] was 6.2%; in assay [2] it was 4.25%; in assay [3], 8.2%; in assay [4], 16.8%; in assay [5] it was 2.05%; in assay [6], 47.2%.

Consider `S=C(Nc1ccccc1)N1CC2C3CCC(O3)C2C1` (centres undefined), for which the growth inhibition was 16.6% in assay [1]; 12.6% in assay [2]; 10.2% in assay [3]; 3.15% in assay [4]; 22.5% in assay [5]; 22.6% in assay [6].

As for `Cc1cc(Sc2ccccc2)nc2ccccc12`, the growth inhibition in assay [1] is 8.5%; in assay [2], -12.2%; in assay [3] it was 41.6%; in assay [4] it was 4.1%; in assay [5] it was 48.5%; in assay [6] it was 12.3%.

On to `COC(=O)C1CCC(=O)C(Sc2ccccc2)C1` (centres undefined), for which the growth inhibition in assay [1] is 25.1%; in assay [2] it was -11.9%; in assay [3], 18.4%; in assay [4], 6%; in assay [5], 32.1%; in assay [6], 28.4%.

In the case of `CCOC(=O)c1[nH]n(-c2ccccc2)c(=O)c1/C=N/C(N)=S`, the growth inhibition in assay [1] is 2%; in assay [2], -1.95%; in assay [3], -15.8%; in assay [4], 14.1%; in assay [5], 17.8%; in assay [6], 8.45%.

For the molecule `CC(C)c1ccccc1N1C(=O)CC(Sc2ccccc2N)C1=O` (centres undefined), the growth inhibition was -5.45% in assay [1]; -12.8% in assay [2]; -9.25% in assay [3]; -28.6% in assay [4]; 0.15% in assay [5]; 3.8% in assay [6].

With `Clc1ccc(OCCSCCOc2ccc(Cl)cc2)cc1`, the growth inhibition in assay [1] is 8.85%; in assay [2], -17.8%; in assay [3], 12.5%; in assay [4] it was -22.1%; in assay [5], 0.9%; in assay [6], 2.35%.

For `CN(C)C(=O)C1CCNCC1`, the growth inhibition in assay [1] is 2.5%; in assay [2], -2.1%; in assay [3], -4.15%; in assay [4] it was -9.5%; in assay [5] it was -11.3%; in assay [6], 3.45%.

As for `CC1CC(C)(C)C(C[NH-])C1[NH-].[Cl][Pt+2][Cl]` (centres undefined), the growth inhibition was 23.8% in assay [1]; 20.5% in assay [2]; 34.3% in assay [3]; 24.1% in assay [4]; 28.9% in assay [5]; 28.1% in assay [6].

Regarding `CC1=C(C)C(=O)OC1`, the growth inhibition was -3.55% in assay [1]; -12.3% in assay [2]; -0.9% in assay [3]; 6% in assay [4]; 9.85% in assay [5]; -24.5% in assay [6].

`CN(C(=O)C1(C(=O)C=[N+]=[N-])CC1)c1ccccc1`: the growth inhibition in assay [1] is -3.8%; in assay [2], -4.4%; in assay [3], -14.8%; in assay [4] it was 1.3%; in assay [5], -2.55%; in assay [6], 7.3%.

For `O=NN(CCF)C(=O)N[C@H]1CCCC[C@H]1O`, the growth inhibition in assay [1] is -15.7%; in assay [2], -19.1%; in assay [3] it was -27.1%; in assay [4], 2.75%; in assay [5], -15.9%; in assay [6], 1.45%.

With `NNc1ncnc2c1ncn2Cc1ccccc1`, the growth inhibition is 1.65% in assay [1]; -3.1% in assay [2]; 1.75% in assay [3]; -2.05% in assay [4]; -22.6% in assay [5]; -14.4% in assay [6].

For `CC(=O)CC(C)(C)NC(=S)Nc1ccc(C)cc1`, the growth inhibition was 22.6% in assay [1]; 46.1% in assay [2]; 15.3% in assay [3]; -10.7% in assay [4]; 99.2% (active) in assay [5]; 42.3% in assay [6].

Consider `CC(=O)Nc1cccc(Cl)c1`, for which the growth inhibition in assay [1] is -2.25%; in assay [2], -24.5%; in assay [3] it was -0.2%; in assay [4] it was -4.8%; in assay [5] it was -1.45%; in assay [6], 6.5%.

In the case of `N#CC(C#N)N=Cc1ccncc1`, the growth inhibition in assay [1] was 14.2%; in assay [2], 12.2%; in assay [3], -21.6%; in assay [4], -12.8%; in assay [5], -1.1%; in assay [6], -29.2%.
